Bioassay records as filed in PubChem.
Pf growth 96h = P. falciparum growth inhibition at 96 hours | P. falciparum luciferase reporter growth, 96 h | Potency, µM (highest dose often 28.7 µM), for the others: top-dose activity change, negative = inhibition, most hits filed as inhibitors | 320,000 tested, 6.9% active | AID 504834; also: potency is read from the fitted curve at half-maximal effect
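Compounds incubated with erythrocytes infected by luciferase-expressing P. falciparum (2% hematocrit, 0.05% parasitemia final) for 96 hours, 37 C in 5% CO2. Growth inhibition scored as decreased luciferase luminescence.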
Sm TGR inh = S. mansoni TGR enzyme inhibition; Q962Y6; purified TGR, DTNB reduction, TNB absorbance 405 nm; Potency, µM (highest dose often 114 µM), for inactives: top-dose activity change, negative = inhibition, actives largely listed as inhibitors; 360,000 tested, 3% active; AID 485364; also: potency is read from the fitted curve at half-maximal effect; nearly all actives have a fitted effect of over 60% in size
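TGR 20 nM + NADPH 100 uM (dispensed conc.), cpd preinc 15 min RT; start with NADPH (500 uM addition) then DTNB (15 mM addition). Kinetic TNB absorbance, 405 nm filter. Four-parameter Hill fit across titration.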
Pf growth 48h = inhibits P. falciparum growth in the first generation, 48 h; 310,000 tested, 5.9% active; P. falciparum luciferase growth in erythrocytes, 48 h; Potency, µM (top dose mostly 28.7 µM), for the others: at the top dose activity change, negative = inhibition, usual class: inhibitors; also: potency is read from the fitted curve at half-maximal effect
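In quantitative HTS format, infected erythrocytes bearing luciferase-reporter parasites were treated for a single generation at 37 C. Luminescence after adding detection reagent served as the growth measure.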
HCMV antiviral = human cytomegalovirus inhibition; HFF cells, HCMV-luciferase reporter, 72 h; active compounds read low; activity change, negative = inhibition, % at 57.5 µM; 410,000 tested, 4.5% active; AID 1259415; in the data active = activity change below about -60%; inconclusive = no clear call, values can overlap the other calls; inactive = above about -39%
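Inhibition of viral replication was scored as loss of reporter luminescence in HFFs infected with HCMV-luciferase (MOI 1 PFU/cell) for 72 h; compounds tested at 2 doses, normalized to buffer and Salinomycin controls.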
FBPA Giardia inh = inhibitors of Giardia lamblia fructose-1,6-bisphosphate aldolase | purified Giardia FBPA | AID 2451 | Potency, µM (top dose mostly 59.6 µM), for the others: top-dose activity, negative = inhibition, hits mostly inhibitors | A8B2U2 | 290,000 tested, 0.71% active; also: potency is read from the fitted curve at half-maximal effect; nearly all actives have a fitted effect of over 55% in size
Target sequence (A8B2U2 whole entry, looked up): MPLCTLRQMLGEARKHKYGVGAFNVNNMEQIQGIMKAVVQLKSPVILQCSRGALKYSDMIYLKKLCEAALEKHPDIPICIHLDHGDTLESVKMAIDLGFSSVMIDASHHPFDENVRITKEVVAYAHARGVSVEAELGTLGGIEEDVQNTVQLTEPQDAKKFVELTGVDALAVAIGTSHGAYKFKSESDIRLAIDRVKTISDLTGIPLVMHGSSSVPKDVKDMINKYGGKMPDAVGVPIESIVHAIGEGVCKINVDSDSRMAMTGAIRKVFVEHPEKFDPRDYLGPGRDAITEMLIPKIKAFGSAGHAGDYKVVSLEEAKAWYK
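Giardia FBPA (40 nM reagent) was preincubated 10 min at RT with compound (up to 57.5 uM final), then substrate plus GAPDH/TPI/NAD/arsenate coupling system with diaphorase/resazurin was added; resorufin fluorescence (525/598 nm) was read after 20 min.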
Numbers without * were called inactive; i = inactive; u = inconclusive; x = no result given; + = active, no number; [ ] = dose if it differs, or a comment. In the library only some 14% were active in any assay of this set; here they are far more common. Unless noted, calls follow the shape of the dose curve; as a rule, active = well fitted curve in the direction sought with a large enough effect; inconclusive = small, poorly fitted or top-dose-only effect, or another doubt; inactive = no such curve, though single readings can be large; an effect the other way counts as inactive or inconclusive. % is scaled to controls: 0 for no effect and ±100 for the full control effect.

SMILES	Pf growth 96h	Sm TGR inh	Pf growth 48h	HCMV antiviral	FBPA Giardia inh
O=c1c(S(=O)(=O)c2ccccc2)cn(Cc2ccccc2)c2cc(N3CCCC3)c(F)cc12	x	22%	x	4	x
CCN1CC=C(c2c[nH]c3ccccc23)CC1	40%	0%	1µM*	-7	-23%
CCOC(=O)N1CCN(S(=O)(=O)N2CCCC(C(=O)NCc3cccc(OC)c3)C2)CC1 (centres undefined)	6.6µM*	-5%	-18%	-18	x
CCc1nccn1CCC(=O)NC1CCCc2c1cnn2-c1ccc(F)cc1F (centres undefined)	-3%	1%	4%	u	x
CC(Oc1ccc(Cl)cc1)C(=O)Nc1cccc(S(=O)(=O)N2CCOCC2)c1 (centres undefined)	10µM*	0%	u	-6	x
CSc1ccccc1OCc1cc(C(=O)NC2CCOC2)no1 (centres undefined)	41%	-21%	7%	-16	3%
Cc1cc2nc(-c3cccc(Cl)c3)c(Cc3ccsc3)n2c(C)c1Br	x	x	x	16	x
COc1ccc(CNC(=O)[C@H](C)NC(=O)C2CCN(S(=O)(=O)c3ccccc3)CC2)cc1	u	9%	19%	-23	x
Clc1ccc(-n2nnc(-c3cccnc3Cl)n2)cn1	279%	u	114%	20	4%
CN(Cc1cccs1)c1ncnc2sccc12	3%	-10%	-14%	-78*	-9%
Fc1ccc(-c2nc3ccc(Cl)cn3c2Cc2cccc(F)c2)cc1	x	x	x	0	x
O=c1[nH][nH]c2c(N=Cc3ccccc3O)ccc(F)c12	-19%	0.4µM*	u	x	6.3µM*
CC(/C=C/c1ccco1)=N\NC(=O)c1cc(Cl)ccc1O	3%	8.9µM*	-18%	4	-27%
CC#CCN1c2ccccc2[C@]23C[C@@H](C(=O)OC)N(S(=O)(=O)c4ccc(OC)cc4)C2=NC(C(=O)OC)=C(C(=O)OC)[C@H]13	x	x	x	x	0%[12.9 µM]
CCOC(=O)c1cccn1C1C(=O)N(Cc2ccc(C(F)(F)F)cc2)c2ccc(F)cc21 (centres undefined)	x	x	x	0	x
Cn1c(=O)n(C)c2cc(NS(=O)(=O)c3ccc4c(c3)CCCC4)ccc21	x	1%	-71%	-107*	-9%
COc1ccc(N2C(=O)N3[C@H](c4ccc(Br)cc4)[C@@H]4C(=O)N(C(C)(C)C)C(=O)[C@@H]4[C@]3(Cc3ccccc3)C2=O)cc1	u	0%	-82%	-1	-2%
Cc1noc(C)c1-c1nccc(NCCN2CCOCC2)n1	x	x	x	x	-1%
O=C1CC(c2ccc(Cl)cc2)CC(=O)C1CS(=O)(=O)c1ccccc1 (centres undefined)	47%	0.63µM*	24%	-18	u
COc1ccc(CCN(C)c2ncnc3sccc23)cc1OC	4%	-6%	-5%	u	-13%
O=C(CCNS(=O)(=O)c1ccc2ccccc2c1)NCCOc1ccccc1	-8%	4%	24%	-34	x
O=S(=O)(c1ccc(C2CCCCC2)cc1)N1CCOCC1	-9%	-2%	-14%	u	-2%
CCOC(=O)C(NC(=O)c1ccc(OC)cc1)(OCC1(CC)COC1)C(F)(F)F (centres undefined)	13µM*	-10%	13µM*	20	1%
Cc1cn(CC(=O)NCc2nc3ccccc3[nH]2)c(=O)[nH]c1=O	x	x	x	13	x
COc1cc(/C=C/c2cc[n+](C)cc2)ccc1OCC(=O)Nc1ccccc1	-10%	-29%	3.7µM*	u	x
SMILES	Pf growth 96h	Sm TGR inh	Pf growth 48h	HCMV antiviral	FBPA Giardia inh
CCc1cccc(NC(=O)Cn2c(=O)n(Cc3ccccc3)c(=O)c3c(C)c(C(=O)N(C)C)sc32)c1	x	-14%	x	-14	x
O=c1[nH]c(/C=C/c2ccccc2)c([N+](=O)[O-])c(=O)[nH]1	10µM*	0%	8%	17	24%
CCc1noc(C)c1C(=O)N1CCN(S(=O)(=O)c2ccc(C)cc2)CC1	18%	1%	-27%	-33	x
CC(C)OC(=O)Nc1ccc2nc(-c3cscn3)[nH]c2c1	-21%	x	-18%	12	x
Cc1ccccc1Cn1c(SCc2ccc(C(=O)NC3CCCCC3)cc2)nc2ccncc21	x	9%	x	11	x
CN(C)C(=O)c1ccc(-c2cc3c(Nc4ccc(OC(F)(F)F)cc4)nccc3n2C)cc1	x	x	x	-25	x
CC(=O)c1c(OCC(=O)O)ccc2c(C)cc(=O)oc12	x	1%	1%	7	-10%
Cc1ccc(CCNC(=O)c2cn(C)c3ccc(S(=O)(=O)N4CCCCC4)cc3c2=O)cc1	x	22µM*	x	-2	x
COc1cccc(Cn2c(N)c(C#N)c3nc4ccccc4nc32)c1OC	10µM*	1%	u	24	-15%
CCCOP(=O)(OCCC)c1c([N+](=O)[O-])cc(C(F)(F)F)cc1[N+](=O)[O-]	9.3µM*	-11%	x	u	-13%
O=C1CCC[C@H]2[C@@H](Cc3ccccc3)[C@@H](NS(=O)(=O)c3ccccc3)CC[C@]23CCCN13	x	x	x	-21	x
O=C(CCCn1c(=O)c2ccccc2n(Cc2ccccc2)c1=O)NCc1ccco1	72%	13%	x	-23	1%
O=C(/C=C/c1ccco1)c1ccccc1O	-6%	32µM*	26%	-38	-7%
COc1ccc(N2C(=O)/C(=C\c3ccco3)N=C2SCC(=O)N(C(C)C)C(C)C)cc1Cl	u	u	10µM*	-30	-23%
O=C(NC1CCCCCCC1)c1ccc(F)c(S(=O)(=O)N2CCOCC2)c1	u	0%	u	-13	x
CCOc1ccc(-c2nc3c(C#N)c[nH]n3c2NC2CCCCC2)cc1	x	-8%	x	-2	x
Cc1ccc(CN2C(=O)CC(Nc3ccc(N4CCOCC4)cc3)C2=O)cc1 (centres undefined)	56%	40µM*	-1%	3	1%
O=C(N/N=C/c1ccc[nH]1)c1cc2ccccc2cc1O	1%	u	u	-99*	u
CC(/C=C/c1ccco1)=N/NC(=O)OC(C)(C)C	2%	40µM*	36%	27	-15%
CCC(C)NC(=O)C1CCN(S(=O)(=O)c2ccc(Br)s2)CC1 (centres undefined)	10µM*	0%	u	-7	-2%
Fc1cccc(CN2CCN(Cc3nc(-c4cnccn4)no3)CC2)c1	19%	x	6%	-10	-4%
CCN(Cc1ccncc1)Cc1ccc(OC)cc1OC	-18%	u	-2%	-10	u
Cc1ccc(NC(=O)COc2cccc3ccccc23)c(O)c1	4.7µM*	-3%	5.2µM*	-12	x
CCn1nc(C)c(CNC(=O)c2cc(COc3cncc(Cl)c3)on2)c1C	-25%	-16%	u	-64*	1%
O=C(c1ccc2c(c1)OCO2)N1C[C@H]2[C@@H](c3ccccc31)[C@H](CO)N2C(=O)CC1CC1	x	x	x	-6	x
CCCSc1nc2sc3c(c2c(=O)n1-c1ccc(C)c(Cl)c1)CCN(C(C)=O)C3	x	-1%	x	1	x
CC1=Nc2nc(N3CCCCC3)c(C#N)c3c4c(nc(c23)N1)N(c1ccc(C(C)C)cc1)C(=O)C4	1.2µM*	-4%	u	-26	-19%
CCOc1cc(CNCCc2c[nH]c3ccccc23)cc(Cl)c1OC	6.6µM*	-19%	u	-23	-6%
